This note sets out measurements from PubChem BioAssay (NCI).

Several values for one entry are separate records, joined by “and”; a condition that tells them apart may be missing. Identical values can stand only once. The panel holds about 83,000 compounds, 20% with a hit somewhere; the sample as a whole holds those more often.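 96-well plates, one dose, 48 hours. Percent growth reported; active if below 10.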 Activity calls are given as the source filed them.

In one test the test system is SK-MEL-2 melanoma. Kind of test: NCI-60 one-dose screen, 48 h (100 = growth as untreated, 0 = no growth, -100 = all killed). Conditions: 10 µM. The method, then:
Growth inhibition of the SK-MEL-2 human tumor cell line is measured as a screen for anti-cancer activity. Cells are grown in 96 well plates and exposed to the test compound for 48 hours. Compounds are tested at a single concentration, which is 10^-5 M for most compounds. The reported endpoint is percent growth (GI% or GIPRCNT), where numbers from 0 - 100% represent growth inhibition, and numbers from -100% - 0 represent cell death. For example, a value of 40 represents 60% growth inhibition. A value of 0 means no net growth occurred over the course of the experiment. A value of -40 indicates 40% of cells at the beginning of the experiment died by the end of the experiment. A value of -100 means all cells are dead at the end of the experiment.
NCI-60 Human Tumor Cell Lines Screen was performed using the standard one-dose NCI protocol, which is described in more detail at https://dtp.cancer.gov/discovery_development/nci-60/default.htm.
Compounds with GIPRCNT values below 10 were considered active. Activity score was based on GIPRCNT using the following formula: […]
Score is 0 for GIPRCNT values of 100 or above, 50 for GIPRCNT values of 0, and 100 for GIPRCNT values of -100.
For `CN(C)C(=O)c1ccc(SC(=S)NCc2ccccc2)cc1`, the growth was 114% (inactive).

The same test, now with this note: 10 µM unless noted.
Consider `Cn1c2ccccc2c2nnc(N/N=C/c3ccccn3)nc21`, for which the growth is 51.3% (inactive). Still for that read-out and setting: the result for `COc1cc(/C=C(/C)C[N+](=O)[O-])ccc1O` reads 96.9% (inactive); that for `N#CSCc1ccc(Cl)c(CSC#N)c1`, 83.2% (inactive); that for `C=C(Cl)C(=NC(C)(C)C)Nc1ccccc1C`, 139% (inactive).

Consider `O=C(/C=C/C=C/c1ccccc1)c1ccco1`, for which the growth is 103% (inactive).

Consider `CN(Cc1cnc2nc(N)nc(N)c2n1)c1ccc(C(=O)NC(CCC(=O)O)C(=O)O)cc1` (stereo not given), for which the growth was 79.6% (inactive). On the same count and under the same terms, the same measure for `S=C(NCCNC(=S)[S][Sn]([c]1ccccc1)([c]1ccccc1)[c]1ccccc1)[S][Sn]([c]1ccccc1)([c]1ccccc1)[c]1ccccc1`: -93.1% (active); for `CCOC(=O)/C(=C\c1ccc(-c2ccccc2)cc1)C(C)=O`: 104% (inactive); for `NC(=O)/C=C/C(=O)c1c(Cl)cccc1Cl`: -67.4% (active). On the same count and under the same terms, the same measure for `O=C(Nc1ccccc1)Oc1c(Cl)c(Cl)c(Cl)c(Cl)c1Cl`: 95.6% (inactive) and 101% (inactive). Still for that read-out and setting: the same measure for `S=C(N/N=C/c1ccccn1)Nc1ccccn1`: -5.58% (active); for `O=C1c2ccccc2C(=O)c2sc(Nc3ccc(Cl)cc3)nc21`: 35.9% (inactive); for `O[C@H]1[C@H]2c3cc4c(cc3CN3CCC(=C[C@@H]1O)[C@H]23)OCO4`: 24.5% (inactive). With `Cc1ccc2nc(C[n+]3ccc4ccccc4c3)ccc2c1`, the growth was 78.8% (inactive).

As to `O=C(O)c1ccc2c3c(ncnc13)-c1ccccc1C2=O`, the growth is 88.4% (inactive). On to `COc1cc(NS(C)(=O)=O)ccc1Nc1c2ccccc2nc2ccccc12`, for which the growth is 96.5% [2.5 µM] (inactive). Same read-out and setting: the same measure for `O=C1C=CC(=O)N1C1c2ccccc2-c2ccccc21`: 100% (inactive); for `c1ccc2c(c1)Nc1cc3ccccc3cc1N2`: 84% (inactive). On the same count and under the same terms, the result for `OC(CNc1ccnc2cc(Cl)ccc12)CNc1ccnc2cc(Cl)ccc12` reads 104% (inactive); that for `CCCCCCCCCCCCCCCCCCOP(=O)([O-])OC1CC[N+](C)(C)CC1`, -14.6% (active). Same read-out and setting: the same measure for `CCCCCC(CCCCC)C(=O)O`: 99.2% (inactive). For `Cc1ccc(N=C=C(c2ccccc2)c2ccccc2)cc1`, the growth is 97.5% (inactive). For the molecule `O=C1C2=C(Nc3cc([N+](=O)[O-])ccc3N2)OC1c1c2ccccc2cc2ccccc12` (stereo not given), the growth is 87.4% (inactive). On the same count and under the same terms, the same measure for `CC1=CC(O)C2CC1C2(C)C` (stereo not given): 92.8% (inactive); for `CN(C)c1ccc(/C=N/N=C(\C#N)[S][Sn]([Cl])([c]2ccccc2)[c]2ccccc2)cc1`: 40.3% (inactive). Still for that read-out and setting: the result for `O=C1N[C@H]2[C@H](CS[C@H]2CCCCC(=O)N(CCP(c2ccccc2)c2ccccc2)CCP(c2ccccc2)c2ccccc2)N1` reads 81.3% (inactive); that for `CCOc1ccc(-c2nc3ccc(-c4nc5ccc(N6CCN(C)CC6)cc5[nH]4)cc3[nH]2)cc1`, 4.1% (active); that for `CCC(CCCN(CC)CCc1ccccc1)OC(=O)c1cc(OC)c(OC)c(OC)c1` (stereo not given), 95.6% (inactive).

In the case of `O=[N+]([O-])c1ccc(N=Nc2ccc(O)cc2O)cc1`, the growth was 43.1% (inactive). Consider `C[n+]1c(/C=C/c2ccc([N+](=O)[O-])cc2)ccc2ccccc21`, for which the growth is 103% (inactive).

Take `O=C(/C=C\c1cc(Br)ccc1O)/C=C/c1cc(Br)ccc1O`: the growth is -63.1% (active).

Regarding `Cc1ccc2c(ccc3c[n+]4c5ccccc5ccc4n32)c1`, the growth is -19.8% (active). Take `N[C@H](C(=O)O)[C@@H]1CC(Cl)=NO1`: the growth is 46.3% [20 µM] (inactive). On the same count and under the same terms, the same measure for `COc1cc(/C=C/C(C)=O)ccc1O`: 105% (inactive). On the same count and under the same terms, the same measure for `Cc1ccnc(NC(c2ccccc2)c2ccc3cccnc3c2O)c1` (stereo not given): 50.4% (inactive). On the same count and under the same terms, the same measure for `N#CSCc1c(Cl)cccc1Cl`: 102% (inactive); for `Nc1ncnc2c1ncn2C1OC(CO)C(O)C1O` (stereo not given): 144% (inactive) and 67.2% (inactive) and 121% (inactive); for `COc1ccc2nc3cc(Cl)ccc3c(NCCNc3c4ccc(Cl)cc4nc4ccc(OC)cc34)c2c1`: -73.1% (active).

The test is the same for the next values; noted with them: 100 µM.
With `CN(C)C(=O)c1ccc(SC(=S)NCc2ccccc2)cc1`, the growth is 4.25% (active).
